# Measured values published in the supplement of paper PMC13380429.
# Values without a mark were called inactive.
# Test system: Vero E6 infected with SARS-CoV-2
# Test: inhibition of SARS-CoV-2 cytopathic effect; higher = more antiviral protection, active = above 15
# Conditions: 48 h
Compound,inhibition of SARS-CoV-2 cytopathic effect (1 nM),inhibition of SARS-CoV-2 cytopathic effect (8.33 nM),inhibition of SARS-CoV-2 cytopathic effect (100 nM),inhibition of SARS-CoV-2 cytopathic effect (833.33 nM),inhibition of SARS-CoV-2 cytopathic effect (10000 nM)
O=CN1CCC(C(=O)NCCN2CCC(=C3c4ccccc4C=Cc4ccccc43)CC2)CC1,1.02%,0.48%,0.42%,-2.21%,1.23%
O=c1ccc2cc(O[C@@H]3O[C@H](CO)[C@@H](O)[C@H](O)[C@H]3O)c(O)cc2o1 [esculin],-1.01%,-0.49%,-1.32%,-1.49%,-0.95%
CC(C)(NS(=O)(=O)c1ccc(Oc2ccc(F)cc2)cc1)C(=O)NO,3.55%,0.75%,2.56%,0.48%,-0.6%
Cn1c(=O)c2[nH]cnc2n(C)c1=O [aminophylline],-0.89%,-0.66%,-1.42%,-0.87%,-0.09%
"CCCCC/C=C\C=C\CCCCCCCCC(=O)O [trans-10,cis-12-conjugated-linoleic-acid]",-0.53%,-2.2%,-2.88%,-2.64%,7.84%
Cc1ccc(NC(=O)c2cccc(N(C)C)c2)cc1NC(=O)c1ccc(O)cc1,-3.41%,-1.26%,6.65%,1.14%,6.69%
CNCCCC1(c2ccccc2)OC(C)(C)c2ccccc21 (stereo not given) [talopram],-0.51%,-1.8%,0.91%,-2.03%,-3.52%
Cc1cc2c(C(C)C)c(O)c(O)c(C=O)c2c(O)c1-c1c(C)cc2c(C(C)C)c(O)c(O)c(C=O)c2c1O [gossypol],-0.82%,-3.04%,-0.64%,-2.5%,-6.17%
COc1cc2c(cc1OC)-c1c/c(=N\c3c(C)cc(C)cc3C)n(C)c(=O)n1CC2 [trequinsin],1.9%,2.01%,-0.55%,3.41%,6.34%
O=C(NCCCN1CCOCC1)c1ccc(Cl)cc1 [eprobemide],0.75%,1.72%,4.31%,-1.08%,0.69%
CCCS(=O)(=O)Nc1ccc(F)c(C(=O)c2c[nH]c3ncc(-c4ccc(Cl)cc4)cc23)c1F [vemurafenib],3.98%,1.81%,-0.86%,2.45%,4.29%
COc1ccc(CC(C)NCC(O)c2ccc(O)c(NC=O)c2)cc1 (stereo not given) [formoterol],0.12%,2.33%,1.69%,0.54%,10.8%
N[C@@H](CSCCCO)C(=O)O [fudosteine],0.08%,1.3%,0.76%,1.15%,-1.74%
CC(C)Nc1cccnc1N1CCN(C(=O)c2cc3cc(NS(C)(=O)=O)ccc3[nH]2)CC1 [delavirdine],-1.49%,-0.85%,1.56%,1.65%,2.87%
CNCCC=C1c2ccccc2C=Cc2ccccc21 [norcyclobenzaprine],-0.66%,3.83%,-2.37%,-0.19%,-7.92%
CCN(CC)CCOCCOC(=O)C1(c2ccccc2)CCCC1 [carbetapentane],-0.34%,0.73%,1.1%,1.39%,0.95%
O=c1ccc2ccc(OCCCCN3CCN(c4cccc5sccc45)CC3)cc2[nH]1 [brexpiprazole],-0.6%,2.4%,2.49%,2.71%,-8.91%
N[C@@H]1CCN(c2cccnc2)C1,0.23%,0.19%,1.46%,2.41%,3.85%
Cc1cnc(CNC(=O)c2c(=O)c3ccc(N4CCCN(C)CC4)nc3n3c2sc2ccccc23)cn1,0.83%,-2.59%,-1.2%,4.48%,0.59%
Cc1cc(Cl)ccc1OCCCC(=O)NO [droxinostat],4.45%,1.04%,1.23%,1.7%,-3.27%
CCCN1CC(NS(=O)(=O)N(CC)CC)CC2Cc3c(O)cccc3CC21 (stereo not given) [quinagolide],-1.57%,-0.18%,-0.29%,-13.8%,-6.37%

Compound,inhibition of SARS-CoV-2 cytopathic effect (1 nM),inhibition of SARS-CoV-2 cytopathic effect (8.33 nM),inhibition of SARS-CoV-2 cytopathic effect (100 nM),inhibition of SARS-CoV-2 cytopathic effect (833.33 nM),inhibition of SARS-CoV-2 cytopathic effect (10000 nM)
CCN(CC)CCOC(=O)c1cc(Cl)c(N)cc1OC,3.29%,3.49%,1.89%,-0.08%,-0.47%
Clc1ccc(Nc2nnc(Cc3ccncc3)c3ccccc23)cc1 [vatalanib],0.19%,-1.32%,0.29%,3.79%,1.06%
c1ccc(OCc2ccc(CCCN3CCOCC3)cc2)cc1 [fomocaine],0.24%,1.88%,1.23%,-0.27%,3.83%
O=C1c2ccccc2CCC1CNCCc1ccc(O)cc1 (stereo not given),0.05%,-1.18%,-2.27%,-0.45%,-0.46%
C[C@H](N)C(=O)N[C@@]1(C(=O)O)C[C@@H](Sc2nnc[nH]2)[C@H]2[C@H](C(=O)O)[C@H]21,-2.66%,-4.35%,-3.65%,-1.13%,0.56%
Cc1ccc(C(=O)Nc2cccc(C(F)(F)F)c2)cc1Nc1nc(-c2cccnc2)nc2c1cnn2C,-0.06%,0.17%,3.74%,8.31%,28.1% (active)
C[C@]12CC[C@@H]3c4ccc(O)cc4CC[C@H]3[C@@H]1CCC2=O [estrone],1.09%,1.93%,-0.92%,0.5%,2.53%
Cc1ccc(C(=O)c2cc(O)c(O)c([N+](=O)[O-])c2)cc1 [tolcapone],-5.06%,-3.82%,-4.1%,0.66%,1.15%
Cc1ccc(-c2ncc[nH]2)cc1NC(=O)c1ccc(OCc2ccccn2)cc1,-1.02%,-0.95%,-2.09%,-4.18%,-4.54%
O=C1N=C2SCCN2C(=O)C1Cc1ccc(Cl)cc1 (stereo not given) [nuclomedone],-1.33%,-3.69%,0.26%,0.58%,-2.17%
Cc1c(N(C)CS(=O)(=O)O)c(=O)n(-c2ccccc2)n1C [metamizole],5.03%,0.47%,-1.36%,-3.82%,0.29%
CCCc1nc(C(C)(C)O)c(C(=O)O)n1Cc1ccc(-c2ccccc2-c2nnn[nH]2)cc1 [olmesartan],1.89%,-1.22%,1.17%,0.82%,-0.94%
Cc1ncc(CO)c(CO)c1O [pyridoxine],-15.8%,-9.76%,-7.58%,-12.7%,-14.1%
NC(=O)C[C@H](N)C(=O)O [L-asparagine],-2.05%,-1.93%,-3.65%,-1.45%,-0.9%
CC(C)c1nc(N(C)S(C)(=O)=O)nc(-c2ccc(F)cc2)c1/C=C/[C@@H](O)C[C@@H](O)CC(=O)O [rosuvastatin],-0.46%,0.22%,-2.09%,-3.33%,-2.75%
CCCCCCCCCCC(O)C1C=CC2C(=O)N(c3ccccc3)C(=O)C2N1Nc1ccc([N+](=O)[O-])cc1 (stereo not given),0.91%,0.89%,1.56%,4.49%,8.83%
CN1CCCCC1Cn1cc(C(=O)c2cc([N+](=O)[O-])ccc2I)c2ccccc21 (stereo not given),-0.48%,0.44%,0.04%,-2.69%,4.92%
NC(=O)c1cccnc1 [nicotinamide],-0.85%,1.53%,-1.16%,2.49%,7.29%
CCC(NC(C)C)C(O)c1ccc(O)c(O)c1 (stereo not given) [isoetharine],-0.44%,0.06%,-2.12%,-0.61%,1.5%
CCCCCn1cc(C(=O)NC23CC4CC(CC(C4)C2)C3)c(=O)c2cc(-c3ccccc3)ccc21,-3.48%,-3%,-0.96%,-1.94%,-5.93%
